The results in this text go back to PubChem BioAssay.

The source made the active and inactive calls.

Assay [1] in a line: small molecules captured by biotinylated probe aFSTL3 – biochemical, small-molecule microarray, fluorescence 635/667, stem cell growth factor project, primary screen (AID 1064).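 Also: measures binding of the biotinylated anti-FSTL3 antibody to printed compounds.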 The note with it: higher = more signal.
A short description of assay [2]: binders from COS7 lysate, DM2A8 probe, primary screen, torsin A project, cell lysate, small-molecule microarray, fluorescence 635/667 (AID 1065). The settings on record: higher = more signal, COS7 lysate expressing mutant human TOR1A.
A short description of assay [3]: small molecules captured by biotinylated probe aFGF2 – biochemical, small-molecule microarray, fluorescence 635/667, stem cell growth factor project, primary screen (AID 1067).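 Also: measures binding of biotinylated aFGF2 protein to printed compounds on slides; z-score merges feature fluorescence and signal-to-noise across triplicate slides.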 The note with it: higher = more signal.
The nature of assay [4]: small molecules captured by biotinylated probe aFGF10 – biochemical, small-molecule microarray, fluorescence 635/667, stem cell growth factor project, primary screen (AID 1071).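 Also: score merges 667 nm spot intensity and signal to noise from triplicate slides.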 The note with it: higher = more signal.
In assay [5] the target is Neurogenic locus notch homolog protein 2 (Homo sapiens) (UniProt Q04721). Briefly: small molecules binding Notch2 protein – biochemical, small-molecule microarray, 635 nm fluorescence, stem cell growth factors, primary screen (AID 1073). The settings on record: higher = more signal.
Chain of Neurogenic locus notch homolog protein 2 (Homo sapiens) (Q04721 whole entry, looked up, canonical isoform): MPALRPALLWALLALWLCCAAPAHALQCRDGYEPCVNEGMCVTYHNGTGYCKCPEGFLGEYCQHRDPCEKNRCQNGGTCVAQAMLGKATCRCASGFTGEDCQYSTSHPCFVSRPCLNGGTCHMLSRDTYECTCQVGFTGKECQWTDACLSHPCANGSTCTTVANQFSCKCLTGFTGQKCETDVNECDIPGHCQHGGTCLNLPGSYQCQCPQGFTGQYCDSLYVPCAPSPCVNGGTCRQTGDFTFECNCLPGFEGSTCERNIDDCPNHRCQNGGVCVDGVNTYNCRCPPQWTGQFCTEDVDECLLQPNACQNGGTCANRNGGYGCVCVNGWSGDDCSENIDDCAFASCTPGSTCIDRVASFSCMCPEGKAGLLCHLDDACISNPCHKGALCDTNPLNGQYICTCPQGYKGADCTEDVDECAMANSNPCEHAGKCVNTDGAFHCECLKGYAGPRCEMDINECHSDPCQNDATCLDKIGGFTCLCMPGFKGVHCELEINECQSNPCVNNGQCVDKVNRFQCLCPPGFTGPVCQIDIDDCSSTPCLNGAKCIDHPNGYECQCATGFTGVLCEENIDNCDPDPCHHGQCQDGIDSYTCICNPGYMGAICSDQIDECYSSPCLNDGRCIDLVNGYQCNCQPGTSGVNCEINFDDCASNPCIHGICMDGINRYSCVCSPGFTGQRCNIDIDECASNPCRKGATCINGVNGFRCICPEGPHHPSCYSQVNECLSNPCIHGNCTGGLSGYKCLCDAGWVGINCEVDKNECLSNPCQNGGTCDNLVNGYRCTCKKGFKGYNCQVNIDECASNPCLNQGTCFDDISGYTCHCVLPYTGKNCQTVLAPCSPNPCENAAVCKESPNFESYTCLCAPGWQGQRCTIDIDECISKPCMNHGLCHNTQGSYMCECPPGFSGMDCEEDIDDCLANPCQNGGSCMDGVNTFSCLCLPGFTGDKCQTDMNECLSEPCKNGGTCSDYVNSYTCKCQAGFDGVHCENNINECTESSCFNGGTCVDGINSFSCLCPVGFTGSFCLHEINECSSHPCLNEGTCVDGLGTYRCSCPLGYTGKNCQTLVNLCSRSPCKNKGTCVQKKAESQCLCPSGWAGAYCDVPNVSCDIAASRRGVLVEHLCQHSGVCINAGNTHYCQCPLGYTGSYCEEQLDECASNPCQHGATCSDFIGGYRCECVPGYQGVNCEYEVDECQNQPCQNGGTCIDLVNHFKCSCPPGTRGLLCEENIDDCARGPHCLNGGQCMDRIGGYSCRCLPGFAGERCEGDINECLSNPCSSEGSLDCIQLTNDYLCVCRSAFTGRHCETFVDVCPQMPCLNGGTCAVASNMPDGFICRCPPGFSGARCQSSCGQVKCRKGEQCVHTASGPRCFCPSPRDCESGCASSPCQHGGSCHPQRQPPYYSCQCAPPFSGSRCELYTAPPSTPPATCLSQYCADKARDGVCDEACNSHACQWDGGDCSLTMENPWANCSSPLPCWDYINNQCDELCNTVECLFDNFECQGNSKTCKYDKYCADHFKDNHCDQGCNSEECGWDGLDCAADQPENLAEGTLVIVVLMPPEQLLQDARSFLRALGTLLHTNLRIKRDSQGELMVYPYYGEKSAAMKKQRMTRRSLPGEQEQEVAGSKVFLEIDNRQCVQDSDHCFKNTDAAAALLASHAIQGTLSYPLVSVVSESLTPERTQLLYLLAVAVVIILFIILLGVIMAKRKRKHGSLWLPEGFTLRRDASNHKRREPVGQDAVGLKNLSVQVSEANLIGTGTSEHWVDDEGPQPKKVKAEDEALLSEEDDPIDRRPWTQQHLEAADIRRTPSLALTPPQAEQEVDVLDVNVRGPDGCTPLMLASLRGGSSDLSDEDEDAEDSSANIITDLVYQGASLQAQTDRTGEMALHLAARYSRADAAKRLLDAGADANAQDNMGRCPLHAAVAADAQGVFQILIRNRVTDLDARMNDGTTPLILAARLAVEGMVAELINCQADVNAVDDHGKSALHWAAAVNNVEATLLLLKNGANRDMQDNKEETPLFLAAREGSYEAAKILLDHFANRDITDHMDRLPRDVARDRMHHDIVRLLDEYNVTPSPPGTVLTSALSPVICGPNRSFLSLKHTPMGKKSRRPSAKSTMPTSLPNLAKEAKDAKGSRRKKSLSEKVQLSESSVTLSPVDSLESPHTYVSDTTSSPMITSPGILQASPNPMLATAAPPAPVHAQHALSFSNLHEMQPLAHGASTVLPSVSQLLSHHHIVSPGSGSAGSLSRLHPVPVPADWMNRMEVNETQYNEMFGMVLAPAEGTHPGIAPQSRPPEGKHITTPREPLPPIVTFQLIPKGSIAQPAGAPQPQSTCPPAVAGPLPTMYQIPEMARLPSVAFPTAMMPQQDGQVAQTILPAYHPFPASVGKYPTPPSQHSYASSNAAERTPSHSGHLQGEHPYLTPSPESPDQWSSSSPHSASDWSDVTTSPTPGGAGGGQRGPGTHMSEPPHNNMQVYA
Assay [6] addresses Pro-neuregulin-1, membrane-bound isoform (Homo sapiens) (UniProt Q02297). Briefly: small molecules binding neuregulin-1 protein – biochemical, small-molecule microarray, fluorescence 635/667, psychiatric disease protein project, primary screen (AID 1075).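 Also: score combines 667 nm spot fluorescence with signal to noise.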 The settings on record: NRG1 binding, 635 nm fluorescence, higher = more signal.
Assay [7] relates to Neuregulin-1 EGF-like domain. Briefly: small molecules binding NRG1 EGF domain – biochemical, small-molecule microarray, 635 nm fluorescence, primary screen (AID 1081).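 Also: binding of the protein to compounds printed on small-molecule microarray slides.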 The settings on record: higher = more signal.
Assay [8] is described as follows: FRG1 expression reporter modulators in myotubes – cell-based, C2C12 myotubes, firefly/Renilla luciferase, luminescence, FRG1 inhibition for FSHD, primary screen (AID 1084). The settings on record: FRG1 promoter luciferase, higher = more signal, called active from +8 up or from −8 down.
Assay [9] can be described thus: small molecules captured by biotinylated probe aFST – biochemical, small-molecule microarray, fluorescence 635/667, stem cell growth factor project, primary screen (AID 1086).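 Also: score merges 667 nm fluorescence with signal-to-noise of each printed compound spot.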 The note with it: higher = more signal.
A short description of assay [10]: binders of probe aHhip on microarray, primary screen, stem cell growth factor project, biochemical, small-molecule microarray, fluorescence 635/667 (AID 1087).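 Also: score merges spot fluorescence at 667nm with spot signal to noise ratio.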 The note with it: higher = more signal.
The test system of assay [11] is PRMT1 (protein arginine N-methyltransferase 1). The experiment in a line: small molecules binding arginine methyltransferase PRMT1 – biochemical, small-molecule microarray, 635 nm fluorescence, primary screen (AID 1088).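 Also: binding of Prmt1 protein to compounds spotted on small-molecule microarray slides.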 The settings on record: higher = more signal.
Assay [12] in a line: growth effects on S. cerevisiae YJM789 – YJM789 clinical isolate, OD600, 24 h, basal, primary screen (AID 1089).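 Also: growth of clinical yeast isolate S. cerevisiae YJM 789 seeded 1000 cells per well; test concentration not given here.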 The note with it: higher = more signal, called active from +8 up or from −8 down.
The nature of assay [13]: S. pombe growth modifiers, basal conditions – strain 972, OD600, 24 h, no modulator, primary screen (AID 1090).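 Also: basal condition with compound alone and no growth modifier present; test concentration not given here.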 The note with it: S. pombe 972 growth, higher = more signal, called active from +8 up or from −8 down.
Assay [14] can be described thus: budding yeast growth modifiers under rapamycin – strain BY4716, OD600, 96 h, primary screen (AID 1091). Also: test concentration not given here. The settings on record: S. cerevisiae BY4716 + rapamycin, higher = more signal, called active from +8 up or from −8 down.
Assay [15] addresses Torsin-1A-interacting protein 2 (Homo sapiens) (UniProt Q8NFQ8). Briefly: small molecules binding lysate-expressed LULL1 – cell lysate, human LULL1 lysate, 635/667 nm fluorescence, primary screen (AID 1092).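 Also: probe is lysate of COS7 cells overexpressing human LULL1; score merges per-feature 667 nm fluorescence with signal-to-noise.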 The note with it: small-molecule microarray, hLULL1 lysate binding, 635 nm fluorescence; higher = more signal.
A short description of assay [16]: optical density change of DRC41 E. coli – strain DRC41, OD650, 24 h, E. coli filamentation project, primary screen (AID 1093).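 Also: MC1000 strain lacking acrAB efflux and sulA so SOS filamentation is blocked; test concentration not given here.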 The settings on record: E. coli DRC41 growth, higher = more signal, called active from +8 up or from −8 down.
Assay [17] can be described thus: probe aLefty2 binding to arrayed compounds – biochemical, biotinylated probe, 635/667 nm fluorescence, primary screen (AID 1094).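 Also: score merges spot fluorescence near 667 nm with spot signal-to-noise ratio.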 The note with it: small-molecule microarray, higher = more signal.
Assay [18] has as its system Noggin (protein binding on small-molecule microarray). The experiment in a line: small molecules binding Noggin protein – biochemical, 635/667 nm fluorescence, primary screen (AID 1095).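 Also: score merges 667 nm feature fluorescence with signal to noise over triplicate slides.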 The note with it: 635 nm fluorescence, higher = more signal.
For assay [19], the target named is Neurogenic locus notch homolog protein 3 (Homo sapiens) (UniProt Q9UM47). The experiment in a line: small molecules binding NOTCH3 protein – biochemical, 635/667 nm fluorescence, primary screen (AID 1096). The settings on record: small-molecule microarray, 635 nm fluorescence, higher = more signal.
Chain of Neurogenic locus notch homolog protein 3 (Homo sapiens) (Q9UM47 whole entry, looked up): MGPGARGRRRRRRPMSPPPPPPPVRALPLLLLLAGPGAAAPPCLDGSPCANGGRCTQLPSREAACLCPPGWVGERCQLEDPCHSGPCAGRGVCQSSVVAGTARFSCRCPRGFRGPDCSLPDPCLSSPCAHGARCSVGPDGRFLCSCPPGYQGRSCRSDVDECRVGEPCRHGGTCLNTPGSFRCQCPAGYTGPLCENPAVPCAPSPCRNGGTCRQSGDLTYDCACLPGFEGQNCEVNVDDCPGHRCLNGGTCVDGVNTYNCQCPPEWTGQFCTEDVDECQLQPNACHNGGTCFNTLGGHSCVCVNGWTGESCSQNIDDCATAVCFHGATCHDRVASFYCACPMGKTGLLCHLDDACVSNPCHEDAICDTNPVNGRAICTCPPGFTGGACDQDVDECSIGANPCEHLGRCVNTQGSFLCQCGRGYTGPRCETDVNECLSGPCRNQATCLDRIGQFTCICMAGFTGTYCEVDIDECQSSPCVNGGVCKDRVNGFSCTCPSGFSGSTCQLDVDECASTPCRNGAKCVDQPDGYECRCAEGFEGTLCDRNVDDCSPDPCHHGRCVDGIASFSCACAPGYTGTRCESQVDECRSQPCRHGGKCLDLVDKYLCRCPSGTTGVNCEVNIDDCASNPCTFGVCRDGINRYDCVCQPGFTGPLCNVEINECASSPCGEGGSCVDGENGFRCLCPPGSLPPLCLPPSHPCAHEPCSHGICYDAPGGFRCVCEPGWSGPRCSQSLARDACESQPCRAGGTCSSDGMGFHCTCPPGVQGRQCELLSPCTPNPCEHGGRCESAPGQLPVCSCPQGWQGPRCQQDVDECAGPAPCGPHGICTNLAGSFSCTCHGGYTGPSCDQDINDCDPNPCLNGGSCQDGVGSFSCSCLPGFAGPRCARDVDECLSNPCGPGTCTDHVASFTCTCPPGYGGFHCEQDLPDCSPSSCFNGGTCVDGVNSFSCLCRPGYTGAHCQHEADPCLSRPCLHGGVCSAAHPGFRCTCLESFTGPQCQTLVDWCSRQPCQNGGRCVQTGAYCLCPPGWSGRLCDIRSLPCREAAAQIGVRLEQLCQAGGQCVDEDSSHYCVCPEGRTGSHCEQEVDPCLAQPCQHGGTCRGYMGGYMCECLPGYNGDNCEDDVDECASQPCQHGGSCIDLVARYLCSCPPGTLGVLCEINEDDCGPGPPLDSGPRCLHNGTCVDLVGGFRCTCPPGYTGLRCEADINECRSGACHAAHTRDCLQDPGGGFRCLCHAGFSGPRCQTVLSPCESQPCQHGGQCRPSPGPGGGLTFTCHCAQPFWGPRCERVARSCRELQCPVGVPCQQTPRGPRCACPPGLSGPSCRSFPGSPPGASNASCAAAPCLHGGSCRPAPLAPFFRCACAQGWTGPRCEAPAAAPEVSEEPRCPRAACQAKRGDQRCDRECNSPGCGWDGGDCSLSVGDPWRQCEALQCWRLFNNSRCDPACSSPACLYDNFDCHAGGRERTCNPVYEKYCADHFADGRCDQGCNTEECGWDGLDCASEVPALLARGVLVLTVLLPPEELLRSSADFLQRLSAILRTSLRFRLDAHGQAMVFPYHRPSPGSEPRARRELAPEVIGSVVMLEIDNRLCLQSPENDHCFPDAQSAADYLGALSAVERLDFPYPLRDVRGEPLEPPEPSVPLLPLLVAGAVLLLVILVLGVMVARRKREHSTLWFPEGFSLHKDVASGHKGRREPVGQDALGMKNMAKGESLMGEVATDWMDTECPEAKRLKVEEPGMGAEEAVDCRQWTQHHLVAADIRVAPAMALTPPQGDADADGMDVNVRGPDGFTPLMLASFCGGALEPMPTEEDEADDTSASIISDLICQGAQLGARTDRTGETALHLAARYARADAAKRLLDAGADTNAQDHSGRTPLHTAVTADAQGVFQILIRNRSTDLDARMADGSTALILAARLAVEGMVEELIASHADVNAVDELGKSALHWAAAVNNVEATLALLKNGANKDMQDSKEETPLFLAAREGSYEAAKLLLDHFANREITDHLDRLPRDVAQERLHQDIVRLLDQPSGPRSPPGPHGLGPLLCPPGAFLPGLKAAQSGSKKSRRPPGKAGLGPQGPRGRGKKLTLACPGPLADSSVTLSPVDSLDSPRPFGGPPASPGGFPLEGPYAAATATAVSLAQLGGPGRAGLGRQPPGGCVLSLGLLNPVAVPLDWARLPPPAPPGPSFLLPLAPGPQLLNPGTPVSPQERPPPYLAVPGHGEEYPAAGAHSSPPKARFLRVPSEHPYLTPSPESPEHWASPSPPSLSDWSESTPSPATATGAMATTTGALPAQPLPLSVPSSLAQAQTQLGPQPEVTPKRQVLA
Assay [20] is described as follows: probe aEGFR binding to arrayed compounds – biochemical, biotinylated probe, 635/667 nm fluorescence, primary screen (AID 1097).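 Also: probe is a biotinylated anti-EGFR antibody binding compounds printed on slides; score combines fluorescence near 667 nm and signal to noise of each spot.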 The note with it: small-molecule microarray, higher = more signal.

For `Cc1ccc(C(C)CC(O)C2C=CC3C(=O)N(C)C(=O)C3N2NC(=O)OC(C)(C)C)o1` (stereo not given), the composite z-score in assay [1] was -0.112; in [2], 0.6; in assay [3], 0.239; in [4], 0.687; in assay [5], 0.868; in [6], 1.67. Moreover, the composite z-score in [7] is 0.883; in assay [9], 0.889; in assay [10] it was -0.27; in assay [11], 1.42; in assay [15], 3; in assay [17] it was 0.0682. In addition, the composite z-score in assay [18] is 0.68; in assay [19], 1.06; in assay [20], 0.0681. For the same molecule, the z-score was 0.385 (inactive) in [8]; 0.309 (inactive) in [12]; -0.63 (inactive) in assay [13]; 0.101 (inactive) in assay [14]; -0.615 (inactive) in assay [16].

Turning to `C=C(CCCC)/C(=C/C[C@@H](OC(C)=O)c1ccccc1OCCO)c1cnc2ccccc2c1`, the composite z-score in [1] was 0.0298; in assay [2], 1.08; in [3] it was -0.0633; in [4], -0.036; in [5] it was 0.13; in assay [6] it was 0.967. Moreover, the composite z-score is 0.95 in [7]; 0.0983 in [9]; 0.176 in assay [10]; 1.3 in [11]; 1.1 in assay [15]; -0.0208 in assay [17]. The composite z-score in [18] was 0.61; in [19], 0.513; in assay [20], -0.0675. The z-score in [8] was -0.983 (inactive); in [12], 0.182 (inactive); in [13] it was -0.727 (inactive); in [14], 0.0058 (inactive); in assay [16], 0.468 (inactive).

With `COC(=O)[C@@]1(Cc2ccc(F)cc2)[C@H]2c3cc(C(=O)N(C)C)n(Cc4nc5ccccc5[nH]4)c3C[C@H]2CN1C(=O)c1ccccc1`, the composite z-score in assay [1] is 0.258; in [2], -1.35; in assay [3] it was 0.349; in assay [4], 0.841; in assay [5] it was 1.66; in assay [6], 2.13. The composite z-score in assay [7] was 1.13; in [9] it was 1.36; in assay [10], -0.139; in assay [11], 0.173; in [15], 3.36; in assay [17] it was 0.341. The figures for the composite z-score in assay [18], in assay [19] and in assay [20] were -0.138, 1.08 and 0.191, respectively. Also, the z-score is -0.169 (inactive) in assay [8]; 0.37 (inactive) in assay [12]; 0.821 (inactive) in assay [13]; -0.444 (inactive) in assay [14]; -0.373 (inactive) in [16].

Consider `O=C1OCCC/C=C\[C@H]2OC34C=CCN(Cn5nnc6ccccc65)C(=O)[C@H]3N(CCCCCCO)C(=O)[C@@H]4C12` (stereo not given in full), for which the composite z-score in [1] is 0.144; in [2], 1.57; in [3], -0.167; in assay [4], -1.04; in [5], -0.969; in assay [6] it was 0.0553. The composite z-score is 1.25 in assay [7]; -0.582 in [9]; -0.273 in [10]; 0.827 in [11]; 3.5 in assay [15]; -0.181 in assay [17]. The composite z-score is -0.272 in assay [18], -0.269 in assay [19] and -0.224 in assay [20]. Further, the z-score is -0.584 (inactive) in assay [8]; -3.24 (inactive) in [12]; -0.0541 (inactive) in assay [13]; -1.28 (inactive) in assay [14]; 2.87 (inactive) in assay [16].

For `CCN(CC)c1ccc(N2CC=CC34O[C@@H]5/C=C\CCCOC(=O)C5[C@H]3C(=O)N(CCO)[C@@H]4C2=O)cc1` (stereo not given in full), the composite z-score in assay [1] was 0.244; in assay [2], -0.542; in assay [3] it was -0.0785; in assay [4], -0.715; in assay [5], -1.24; in assay [6], 1.84. In addition, the composite z-score in [7] was 0.632; in [9], -0.584; in assay [10], -0.0061; in [11], 0.0226; in assay [15], 1.3; in assay [17] it was -0.253. Besides, the results for the composite z-score in assay [18], in assay [19] and in [20] were -0.715, -0.162 and -0.286, respectively. Further, the z-score in assay [8] is 0.599 (inactive); in assay [12], 0.0765 (inactive); in [13], -1.11 (inactive); in assay [14] it was 0.0541 (inactive); in [16], 0.557 (inactive).
